COUP-TFII inh: inhibitors of human COUP-TFII (NR2F2). HEK293T NGFI-A luciferase reporter, luminescence. inhibition, % at 8.6 µM. 0.7% of 370,000 active;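 active = inhibition above a per-plate cutoff, mean inhibition of test wells between control levels plus 3 SD, cut at about 38% in these data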;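 also: cells cotransfected with COUP-TFII expression vector driving the NGFI-A reporter; 0% = median of COUP-TF2 test wells and 100% = reporter-only cells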
NR5A2 inv ag: NR5A2 inverse agonism in reporter assay; HEK293T StAR-luciferase reporter, LRH-1 transfected, 24 h; inhibition, % at 3.6 µM; 0.13% of 360,000 active;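 active = inhibition above the mean inhibition of all tested compounds plus 3 SD, cut at about 73% in these data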;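 also: 0% = DMSO wells and 100% = reporter-only cells lacking LRH-1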
Target sequence (O00482 whole entry, looked up): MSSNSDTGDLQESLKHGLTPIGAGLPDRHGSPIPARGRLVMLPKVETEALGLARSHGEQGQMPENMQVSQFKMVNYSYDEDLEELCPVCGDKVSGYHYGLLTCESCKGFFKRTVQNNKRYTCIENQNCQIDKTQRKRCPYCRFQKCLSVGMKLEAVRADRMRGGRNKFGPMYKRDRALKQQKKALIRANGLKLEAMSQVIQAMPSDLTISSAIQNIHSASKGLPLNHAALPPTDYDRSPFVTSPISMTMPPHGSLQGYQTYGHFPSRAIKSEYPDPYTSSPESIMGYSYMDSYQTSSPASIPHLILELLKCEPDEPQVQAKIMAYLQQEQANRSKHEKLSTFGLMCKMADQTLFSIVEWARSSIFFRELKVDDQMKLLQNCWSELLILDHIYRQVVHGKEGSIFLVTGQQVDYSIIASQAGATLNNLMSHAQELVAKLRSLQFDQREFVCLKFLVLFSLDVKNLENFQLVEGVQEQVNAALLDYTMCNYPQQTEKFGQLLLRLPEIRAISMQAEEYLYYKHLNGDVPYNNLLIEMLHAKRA
SRC2 inh: inhibits human steroid receptor coactivator 2; Q15596; HEK293 GAL4-SRC2 luciferase reporter, luminescence; inhibition, % at 9 µM; 0.17% of 370,000 active; AID 651957;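 active = inhibition above the mean inhibition of all tested compounds plus 3 SD, set per campaign, cut at about 52% in these data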;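 also: 0% = DMSO treated cells and 100% = cells given Gossypol at 36 µM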
NCOA1 inh: human NCOA1 inhibition. Q15788. HEK293 GAL4-SRC1 luciferase reporter, luminescence. inhibition, % at 3.6 µM. 0.12% of 360,000 active;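 active = inhibition above the campaign mean plus 3 SD, with each screening campaign given its own cutoff, cut at about 60% in these data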;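 also: 0% = DMSO treated cells and 100% = gossypol at 36 µM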
NCOA3 inh: human NCOA3 inhibition; Q9Y6Q9; HEK293 GAL4-SRC3 luciferase reporter, luminescence; inhibition, % at 3.6 µM; 0.17% of 360,000 active; AID 588352;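 active = inhibition above a per-campaign cutoff, the mean of all compounds plus 3 SD, cut at about 60% in these data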;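 also: 0% = DMSO-treated cells and 100% = gossypol-treated cells at 36 µM; higher means less SRC3-driven luciferase light from the GAL4 reporter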
Gal4-VP16 ctr: counter-screen for COUP-TFII antagonists: inhibitors of VP16; shares compounds with COUP-TFII inh; HEK293 Gal4-VP16 luciferase reporter, luminescence; inhibition, % at 8.5 µM; 25% of 2,500 active; AID 687007; in the data active = inhibition above about 13%
COUP-TFII conf: COUP-TFII (NR2F2) inhibition, confirmation assay. shares compounds with COUP-TFII inh. HEK293 NGFI-A luciferase reporter, luminescence. inhibition, % at 8.5 µM. 45% of 2,500 active. AID 687008;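 active = mean inhibition over three repeats above a set limit taken from the earlier primary screen, cut at about 38% in these data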;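 also: 100% = cells given the luciferase reporter alone without the COUP-TF2 vector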
* hit, by the source's call; nt = no result shown; ! = a repeat was not active. Sampled rows, rich in hits. Any-hit rate of the full collection: about 0.81%.

SMILES	COUP-TFII inh	NR5A2 inv ag	SRC2 inh	NCOA1 inh	NCOA3 inh	Gal4-VP16 ctr	COUP-TFII conf
COc1ccc(NC(=O)C2Cc3c(-c4ccc5c(c4)OCO5)ccnc3O2)cc1OC (stereo not drawn)	66*	53	14	30	24	9	57*
Cc1ccc(-n2c(SCc3ccc(C(=O)O)cc3)nnc2-c2ccncc2)cc1	-17	16	-16	1	17	nt	nt
Cc1noc(C)c1COc1ccccc1C(=O)N(C)Cc1ccc(F)cc1	-9	22	-3	-2	19	nt	nt
CC(C)(C)c1ccc(OCCC(=O)OCC(=O)NC2CC2)cc1	43*	6	40	13	-2	17*	4
COc1ccc2ccccc2c1C=NN1CCCCC1	6	2	-14	-8	3	nt	nt
Cc1c(C(C)C)c(=O)n(-c2ccc(S(=O)(=O)N3CCOCC3)cc2)n1C	22	6	-73	-6	-1	nt	nt
O=S(=O)(c1ccccc1)N1CCC(O)(CSc2ccc(Cl)cc2)CC1	54*	19	28	-14	32	5	37
c1ccc2[nH]c(N3CCOCC3)nc2c1	-2	5	-2	-4	-1	nt	nt
O=S(=O)(NCc1ccncc1)c1ccc(Br)s1	63*	28	20	33	23	7	54*
CCOC(=O)C1CCN(C(c2cccnc2)c2c(NC(=O)c3ccco3)sc(C)c2C)CC1 (stereo not drawn)	70*	41	14	8	6	-14	39*
CC(=NNC(=S)N1CCCCC1)c1ccccn1	-8	54	-29	48	25	nt	nt
N#Cc1c(NC(=O)CSc2ncn[nH]2)sc2c1CCCC2	77*	39	75*	23	26	78*	74*
COc1ccc(S(=O)(=O)NCc2cccnc2)cc1Br	48*	10	23	-3	14	6	39*
CC1Cc2cc(/C(O)=C3/C(=O)C(=O)N(CCN4CCOCC4)C3c3ccc([N+](=O)[O-])cc3)ccc2O1 (stereo not drawn)	-9	-16	5	-5	15	nt	nt
O=c1[nH][nH]c2c1[C@H](c1ccc(F)cc1)O[C@H](CCc1ccccc1)C2	-6	9	-1	nt	nt	nt	nt
CC(C)CC(N)c1csc(Nc2ncccn2)n1 (stereo not drawn)	43*	28	-3	6	10	-41	17
CC(=O)[C@@]1(O)Cc2c(O)c3c(c(O)c2[C@H](O[C@H]2C[C@H](N)[C@H](O)[C@H](C)O2)C1)C(=O)c1ccccc1C3=O	58*	34	-51	-138	-67	10	38*
COc1ccc([C@H]2OC(=O)C[C@@H]2C(=O)N2CCCCC2)cc1OC	-7	nt	-42	nt	nt	nt	nt
CC(C)(C)c1ccc(CNc2nc(-c3ccccn3)nnc2-c2ccccc2)cc1	49*	nt	nt	nt	nt	9	16
O=C(Nc1sc2c(c1C(=O)NCCCO)CCCC2)c1ccccc1	-12	11	-27	86*	6	nt	nt
COc1ccccc1/C=C/C(=O)OCC(=O)N1CCCCC1	-13	-15	-29	-25	-14	nt	nt
Cc1ccc(C2/C(=C(\O)c3ccc4c(c3)OCCO4)C(=O)C(=O)N2CC2CCCO2)cc1 (stereo not drawn)	12	0	2	-2	8	nt	nt
COc1ccc(C(=O)NCc2nnc(SCC(=O)c3ccc(F)cc3)n2C)cc1OC	1	7	-17	-32	10	nt	nt
CC(=C\c1ccccc1)/C=C1/SC(=S)N(CCCC(=O)O)C1=O	38*	3	53*	-9	2	73*	51*
O=C(Nc1nc(-c2ccc(S(=O)(=O)N3CCOCC3)cc2)cs1)c1ccccc1	68*	41	32	31	37	18*!	38*
SMILES	COUP-TFII inh	NR5A2 inv ag	SRC2 inh	NCOA1 inh	NCOA3 inh	Gal4-VP16 ctr	COUP-TFII conf
CC(C)CNS(=O)(=O)c1ccc(CCC(=O)N2CCN(c3ccccc3)CC2)cc1	14	8	15	22	5	nt	nt
Cc1ccc(NC(=O)C2CCN(c3ncnc4sc(C)c(C)c34)CC2)cc1S(=O)(=O)N(C)C	48*	-3	4	24	35	8	31
CCCCn1c2c(c(=N)c3c1CCC3)CCC2	47*	45	16	30	28	11	39*
Clc1ccc(OCCN2CCN(c3ncnc4sccc34)CC2)cc1	70*	54	20	25	36	1	64*
CN(CC(=O)Nc1cccc(F)c1)CC(=O)N(C)CC(=O)Nc1ccccc1Br	-6	-7	-3	-6	-4	nt	nt
C=CC[n+]1c(-c2ccc(Cl)cc2Cl)csc1Nc1c(C)n(C)n(-c2ccccc2)c1=O	46*	45	-20	7	11	4	40*
COCCn1c(C)cc(C(=O)CSc2ccc3ccccc3n2)c1C	0	-100	-30	-70	-62	nt	nt
CN(CC(=O)Nc1ccccc1Cl)C(=O)COC(=O)Cc1ccc(F)cc1	-24	-4	8	-35	4	nt	nt
Cc1cccc(Oc2ccc(NC(=O)c3ccccc3C(=O)O)cc2)c1C	25	22	-38	-29	-8	nt	nt
O=C(NC1CCN(Cc2ccccc2)CC1)c1cccc(S(=O)(=O)Nc2ccc(F)cc2)c1	55*	24	16	16	21	3	34
CCCCCCCCCn1ccc(=N)cc1	77*	84*	31	52	68*	22*	82*
Cc1noc(C)c1CSc1nc2ccccc2[nH]1	-13	19	-19	2	-7	nt	nt
Cc1ccc(C(C)C)c(OCc2ccc(C(=O)N/N=C/c3ccc(C(=O)O)cc3)cc2)c1	40*	-26	47	-25	-1	24*	8
Cc1cccc(CNc2ncnc3ccc(-c4ccoc4)cc23)c1	7	10	27	39	49	nt	nt
Cc1nc(NCc2ccccn2)c2ccccc2n1	43*	15	12	6	35	0	22
CS(=O)(=O)N(CC(=O)NCCSc1ccccc1)c1ccc2c(c1)OCO2	38*	-11	9	13	-10	-9	-7
O=C(CCCc1nc(-c2ccc(Cl)cc2)no1)Nc1cccnc1	41*	17	22	9	5	0	22
CC(C)(C)NC(=O)COc1ccc(CNc2ncn[nH]2)cc1	2	4	4	-1	10	nt	nt
CCC1CCCCN1C(=O)c1cc(COc2ccc3ncccc3c2)on1 (stereo not drawn)	72*	43	10	20	24	6	66*
